TDP1 cell noCPT = qHTS for Inhibitors of human tyrosyl-DNA phosphodiesterase 1 (TDP1): qHTS in cells in absence of CPT; AID 686978, 2013; 420,000 compounds, 15% hits; Potency, µM (titrated, usually from 46.2 µM), inactives show at the highest dose activity change, negative = growth inhibition, actives largely listed as inhibitors; DT40 Tdp1-/- hTDP1 cells, no CPT, ATP luminescence, 48 h; note: potency is the fitted concentration of half-maximal effect; nearly all actives have a fitted effect of over 55% in size
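Compound effects on proliferation are scored in DT40 Tdp1-/-;hTDP1 cells in the absence of CPT. ATP levels (CellTiter-Glo luminescence) are recorded after a ≥48 hr, 37 °C incubation.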
ELG1 DNA repair = blocks ELG1-dependent DNA repair in HEK293T cells. Potency, µM (titrated, usually from 46.1 µM), without a hit: at the top dose activity change, negative = inhibition, most hits filed as inhibitors. HEK293T ELG1-luciferase reporter, luminescence, 16 h; DNA damage induced by 5-fluorouridine. 330,000 compounds, 2.3% hits; note: potency is the fitted concentration of half-maximal effect; nearly all actives have a fitted effect of over 55% in size
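Overnight (16 hr) co-exposure of 2,000 cells/well to 5-fluorouridine and compound at 37 °C preceded detection. Luciferase was quantified via ONE-Glo luminescence; loss of signal denotes inhibition.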
HT1080 IDH1KD tx = HT-1080 IDH1 knockdown cell toxicity (counter line). HT-1080 IDH1 knockdown viability, ATP luminescence, 48 h. Potency, µM (highest dose often 46.1 µM), for the others: top-dose activity, negative = toxicity, most hits filed as cytotoxic. 360,000 compounds, 2% hits;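 note: potency is the fitted concentration of half-maximal effect; 0% = DMSO wells and -100% = cell-free medium wells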
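% activity derives from luminescence (CellTiter-Glo), normalised to DMSO and no-cell wells. HT-1080-IDH1KD cells, 750/well, had 48 h compound exposure at 37 °C.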
IL-1B inflam inh = inhibitors of inflammasome signaling (IL-1 beta secretion) | THP-1 LPS/ATP IL-1B secretion, AlphaLISA, 16 h; hits give low values | activity change, % at 57.5 µM | 360,000 compounds, 4.7% hits | AID 743279; in the data active = activity change below about -50%; inconclusive = mostly about -30% to -49%
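THP-1 cells pretreated 1 hr with compounds (up to 57.5 uM final), then stimulated with LPS (250 ng/mL final) plus ATP (1.25 mM final); secreted IL-1B measured by AlphaLISA after 16 hr, decreased signal indicating inhibition.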
TDP1 cell CPT = DT40-hTDP1 cell growth loss with CPT | Potency, µM (highest dose often 46.2 µM), without a hit: top-dose activity change, negative = growth inhibition, hits mostly inhibitors | chicken DT40 Tdp1-/-;hTDP1 cells + 20 nM CPT, ATP luminescence, 48 h | 420,000 compounds, 12% hits; note: potency is the fitted concentration of half-maximal effect; nearly all actives have a fitted effect of over 55% in size
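Chicken DT40 Tdp1-/- cells stably complemented with human TDP1 were seeded at 400 cells/well in medium containing 20 nM camptothecin, exposed to pin-transferred compounds, and grown at 37 °C for at least 48 hr. Viability was read as ATP luminescence.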
HT1080-NT tox = kills 2HG-producing HT-1080-NT fibrosarcoma cells; HT-1080-NT fibrosarcoma viability, CellTiter-Glo ATP luminescence, 48 h; Potency, µM (highest dose often 46.1 µM), inactives show at the top dose activity, negative = less viability, hits mostly cytotoxic; 360,000 compounds, 1.6% hits; AID 686970;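 note: NT is the 2HG producing partner of a matched IDH1 knockdown line; potency is the fitted concentration of half-maximal effect; 0% = DMSO-treated cells and -100% = media-only wells without cells; nearly all actives have a fitted effect of over 55% in size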
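Luminescent CellTiter-Glo readout after 48 hours of compound exposure at 37 degrees C defined viability of HT-1080-NT cells. Activity was normalized to DMSO wells and cell-free media wells; concentration-response curves were fitted and assigned curve classes.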
The depositor's hits bear a star; u = inconclusive; x = no result shown; [ ] = dose if it differs, or a comment. Rows were chosen to be rich in hits. Some 19% of all compounds tested hit in one or more screens of this group. Unless noted, calls come from the whole dose curve; as a rule, active = well fitted curve in the direction sought with a large enough effect; inconclusive = small, poorly fitted or top-dose-only effect, or another doubt; inactive = no such curve, though single readings can be large; an effect the other way counts as inactive or inconclusive. Unless noted, % is set by controls: 0 for no effect and ±100 for the full control effect.

SMILES	TDP1 cell noCPT	ELG1 DNA repair	HT1080 IDH1KD tx	IL-1B inflam inh	TDP1 cell CPT	HT1080-NT tox
Oc1ccc(/C=N/Nc2ccc(Cl)nn2)c(O)c1O	20.6µM*	1.3%	-19.5%	10.6	u	-13.0%
O=[N+]([O-])c1ccc2nonc2c1Nc1cccc(F)c1	4.9%	-2.3%	4.5%	17.8	-27.2%	-1.7%
CCCC(=O)Nc1nnc(SCC(=O)Nc2ccc(OCC)cc2)s1	-11.6%	x	-0.2%	6.5	-7.1%	-2.6%
CC(O)CNc1nc2ccccc2n1-c1ncnc2sc3c(c12)CCC3 (stereo unspecified)	29.1µM*	u	u	u	16.4µM*	u
CC(=O)Nc1sc2c(c1-c1nc3ccccc3s1)CCN(C(C)C)C2	2.59µM*	u	11.6µM*	-105.1*	2.31µM*	11.6µM*
CCCCC(=O)Nc1ccc(C(=O)NNC(=S)NC(=O)c2ccco2)cc1	23.1µM*	u	-13.9%	26.7	13µM*	-11.2%
Cc1ccc(NS(=O)(=O)c2ccc(C(=O)N3CCCCCC3)cc2)cc1	u	-5.7%	-3.2%	32.6	u	-2.5%
CCC(=O)Nc1ccc2ccccc2c1	9.3%	u	17.7%	-1.1	5.4%	22.0%
CS(=O)(=O)N1CCCC(C(=O)Nc2ccccc2)C1 (stereo unspecified)	-13.9%	-0.6%	-10.0%	9.8	-7.7%	-1.3%
Cc1ccc2nc(COc3ccccc3NC(=O)COc3ccccc3Cl)cc(=O)n2c1	-15.5%	x	x	x	-5.2%	x
Cc1cccc(C)c1NC(=O)CN(C)C(=O)c1ccc(OCc2ccccc2)cc1	u	x	9.9%	8.9	u	11.5%
CN(Cc1ccccc1)S(=O)(=O)c1ccc(Cl)c(C(=O)N2CCOCC2)c1	20.6µM*	x	-2.7%	24.8	18.4µM*	1.4%
CCN(CC)CCOc1ccc(-c2c(C)c3c(ccc4ccccc43)oc2=O)cc1	-41.2%	x	-2.5%	31.0	-20.2%	-7.7%
O=C(NCCc1ccccc1)C(=O)NCC1CCCN1S(=O)(=O)c1ccccc1 (stereo unspecified)	10.3µM*	u	u	0.3	13µM*	-24.8%
Cc1ccc2sc(N(CCCN(C)C)C(=O)CCS(=O)(=O)c3ccccc3)nc2c1C	2.59µM*	-8.6%	u	-92.8*	2.31µM*	u
COc1cc2c(=O)n(CC3CCCO3)c(=O)n(CC(=O)Nc3ccccc3)c2cc1OC (stereo unspecified)	-28.6%	-11.9%	-4.2%	-20.4	-19.0%	10.6%
CC(=O)OC(/C(O)=C(\C#N)c1nc2ccccc2[nH]1)c1ccccc1 (stereo unspecified)	18.4µM*	-11.4%	u	6.5	u	8.91µM*
Cc1cc(C)c(NC(=O)CSc2nc(=O)n(Cc3cccnc3)c3c2CCC3)c(C)c1	1.5%	x	x	x	-3.5%	x
COC(=O)[C@]12CCCCC=C1N(Cc1ccco1)C(=O)[C@H](CC(=O)NCCCN1CCCC1=O)C2	-0.9%	x	10.1%	22.1	4.5%	22.8%
Cc1ccc(-c2nn(C)c(=O)c3ccccc23)cc1S(=O)(=O)N1CCOCC1	u	u	-1.2%	18.5	11.2µM*	1.9%
CSc1ccc(-c2nc3cc(C)ccn3c2Nc2ccc(C)cc2)cc1	u	x	x	x	-22.7%	x
COCC(O)Cn1ccnc1[N+](=O)[O-] (stereo unspecified)	u	x	16.7%	2.8	1.5%	7.8%
CCN1C(=O)[C@H]2[C@@H](c3ccc(C(F)(F)F)cc3)N[C@]3(CCCN(Cc4ccc(Cl)cc4)C3=O)[C@H]2C1=O	18.4µM*	x	7.2%	-13.3	18.4µM*	-10.3%
Cc1c(C(=O)N2CCN(c3ccccc3)CC2)sc2ncnc(N3CCC(C)CC3)c12	x	7.4%	x	x	x	x

Screening data from PubChem.
